PubChem BioAssay
Calls of active or inactive are those of the source.

Tests used:
[1] = binders of probe aFSTL3 on microarray, primary screen, stem cell growth factor project, biochemical, small-molecule microarray, fluorescence 635/667 (AID 1064); settings: higher = more signal;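 also: measures binding of the biotinylated anti-FSTL3 antibody to printed compounds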
[2] = binders from COS7 lysate, DM2A8 probe, primary screen, torsin A project, cell lysate, small-molecule microarray, fluorescence 635/667 (AID 1065); settings: higher = more signal, COS7 lysate expressing mutant human TOR1A
[3] = binders of probe aFGF2 on microarray, primary screen, stem cell growth factor project, biochemical, small-molecule microarray, fluorescence 635/667 (AID 1067); settings: higher = more signal;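 also: measures binding of biotinylated aFGF2 protein to printed compounds on slides; z-score merges feature fluorescence and signal-to-noise across triplicate slides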
[4] = binders of probe aFGF10 on microarray, primary screen, stem cell growth factor project, biochemical, small-molecule microarray, fluorescence 635/667 (AID 1071); settings: higher = more signal;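 also: score merges 667 nm spot intensity and signal to noise from triplicate slides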
[5] = target: Neurogenic locus notch homolog protein 2 (Homo sapiens) (UniProt Q04721); assay: Notch2 binders on small-molecule microarrays, primary screen, biochemical, small-molecule microarray, 635 nm fluorescence, stem cell growth factors (AID 1073); settings: Notch2 binding, higher = more signal
[6] = target: Pro-neuregulin-1, membrane-bound isoform (Homo sapiens) (UniProt Q02297); assay: NRG1 binders on small-molecule microarrays, primary screen, psychiatric disease protein project, biochemical, small-molecule microarray, fluorescence 635/667 (AID 1075); settings: NRG1 binding, 635 nm fluorescence, higher = more signal;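 also: score combines 667 nm spot fluorescence with signal to noise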
[7] = tested on: Neuregulin-1 EGF-like domain; assay: binders of neuregulin-1 EGF-like domain, primary screen, biochemical, small-molecule microarray, 635 nm fluorescence (AID 1081); settings: small-molecule microarray binding, higher = more signal;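 also: binding of the protein to compounds printed on small-molecule microarray slides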
[8] = FRG1 promoter luciferase signal modulators, primary screen, FRG1 inhibition for FSHD, cell-based, C2C12 myotubes, firefly/Renilla luciferase, luminescence (AID 1084); settings: higher = more signal, called active from +8 up or from −8 down
[9] = binders of probe aFST on microarray, primary screen, stem cell growth factor project, biochemical, small-molecule microarray, fluorescence 635/667 (AID 1086); settings: higher = more signal;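 also: score merges 667 nm fluorescence with signal-to-noise of each printed compound spot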
[10] = binders of probe aHhip on microarray, primary screen, stem cell growth factor project, biochemical, small-molecule microarray, fluorescence 635/667 (AID 1087); settings: higher = more signal;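 also: score merges spot fluorescence at 667nm with spot signal to noise ratio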
[11] = tested on: PRMT1 (protein arginine N-methyltransferase 1); assay: PRMT1 binders on small-molecule microarrays, primary screen, biochemical, small-molecule microarray, 635 nm fluorescence (AID 1088); settings: small-molecule microarray binding, higher = more signal;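 also: binding of Prmt1 protein to compounds spotted on small-molecule microarray slides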
[12] = yeast growth modulation, basal conditions, primary screen, YJM789 clinical isolate, OD600, 24 h (AID 1089);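 also: growth of clinical yeast isolate S. cerevisiae YJM 789 seeded 1000 cells per well; test concentration not given here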; settings: S. cerevisiae YJM789 growth, higher = more signal, called active from +8 up or from −8 down
[13] = fission yeast growth modulation, primary screen, strain 972, OD600, 24 h, no modulator (AID 1090);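 also: basal condition with compound alone and no growth modifier present; test concentration not given here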; settings: S. pombe 972 growth, higher = more signal, called active from +8 up or from −8 down
[14] = S. cerevisiae growth modulation with rapamycin, primary screen, strain BY4716, OD600, 96 h (AID 1091); settings: higher = more signal, called active from +8 up or from −8 down; also: test concentration not given here
[15] = target: Torsin-1A-interacting protein 2 (Homo sapiens) (UniProt Q8NFQ8); assay: LULL1 binders on small-molecule microarray, primary screen, cell lysate, human LULL1 lysate, 635/667 nm fluorescence (AID 1092); settings: hLULL1 lysate binding, 635 nm fluorescence, higher = more signal;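 also: probe is lysate of COS7 cells overexpressing human LULL1; score merges per-feature 667 nm fluorescence with signal-to-noise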
[16] = E. coli growth modulation, two-sided OD650, primary screen, E. coli filamentation project, strain DRC41, 24 h (AID 1093); settings: OD650, 24 h, higher = more signal, called active from +8 up or from −8 down;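 also: MC1000 strain lacking acrAB efflux and sulA so SOS filamentation is blocked; test concentration not given here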
[17] = small-molecule microarray binders of probe aLefty2, primary screen, biochemical, biotinylated probe, 635/667 nm fluorescence (AID 1094); settings: higher = more signal;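 also: score merges spot fluorescence near 667 nm with spot signal-to-noise ratio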
[18] = tested on: Noggin (protein binding on small-molecule microarray); assay: Noggin binders on small-molecule microarray, primary screen, biochemical, 635/667 nm fluorescence (AID 1095); settings: 635 nm fluorescence, higher = more signal;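 also: score merges 667 nm feature fluorescence with signal to noise over triplicate slides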
[19] = target: Neurogenic locus notch homolog protein 3 (Homo sapiens) (UniProt Q9UM47); assay: NOTCH3 binders on small-molecule microarray, primary screen, biochemical, 635/667 nm fluorescence (AID 1096); settings: NOTCH3 binding, 635 nm fluorescence, higher = more signal
[20] = small-molecule microarray binders of probe aEGFR, primary screen, biochemical, biotinylated probe, 635/667 nm fluorescence (AID 1097); settings: higher = more signal;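 also: probe is a biotinylated anti-EGFR antibody binding compounds printed on slides; score combines fluorescence near 667 nm and signal to noise of each spot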

Chain of Torsin-1A-interacting protein 2 (Homo sapiens) (Q8NFQ8 whole entry, looked up): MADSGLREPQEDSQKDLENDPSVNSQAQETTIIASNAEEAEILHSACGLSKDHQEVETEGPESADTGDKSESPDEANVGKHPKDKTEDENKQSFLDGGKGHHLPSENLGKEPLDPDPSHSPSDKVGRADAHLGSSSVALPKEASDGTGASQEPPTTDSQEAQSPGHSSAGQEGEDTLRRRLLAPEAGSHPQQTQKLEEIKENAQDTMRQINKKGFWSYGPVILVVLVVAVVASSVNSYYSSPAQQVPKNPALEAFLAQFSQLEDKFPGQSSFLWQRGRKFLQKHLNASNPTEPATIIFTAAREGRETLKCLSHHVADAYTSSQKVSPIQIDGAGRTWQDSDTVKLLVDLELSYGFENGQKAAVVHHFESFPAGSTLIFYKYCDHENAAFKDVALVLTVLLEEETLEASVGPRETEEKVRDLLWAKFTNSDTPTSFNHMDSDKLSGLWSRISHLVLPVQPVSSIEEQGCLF
Chain of Neurogenic locus notch homolog protein 2 (Homo sapiens) (Q04721 whole entry, looked up, canonical isoform): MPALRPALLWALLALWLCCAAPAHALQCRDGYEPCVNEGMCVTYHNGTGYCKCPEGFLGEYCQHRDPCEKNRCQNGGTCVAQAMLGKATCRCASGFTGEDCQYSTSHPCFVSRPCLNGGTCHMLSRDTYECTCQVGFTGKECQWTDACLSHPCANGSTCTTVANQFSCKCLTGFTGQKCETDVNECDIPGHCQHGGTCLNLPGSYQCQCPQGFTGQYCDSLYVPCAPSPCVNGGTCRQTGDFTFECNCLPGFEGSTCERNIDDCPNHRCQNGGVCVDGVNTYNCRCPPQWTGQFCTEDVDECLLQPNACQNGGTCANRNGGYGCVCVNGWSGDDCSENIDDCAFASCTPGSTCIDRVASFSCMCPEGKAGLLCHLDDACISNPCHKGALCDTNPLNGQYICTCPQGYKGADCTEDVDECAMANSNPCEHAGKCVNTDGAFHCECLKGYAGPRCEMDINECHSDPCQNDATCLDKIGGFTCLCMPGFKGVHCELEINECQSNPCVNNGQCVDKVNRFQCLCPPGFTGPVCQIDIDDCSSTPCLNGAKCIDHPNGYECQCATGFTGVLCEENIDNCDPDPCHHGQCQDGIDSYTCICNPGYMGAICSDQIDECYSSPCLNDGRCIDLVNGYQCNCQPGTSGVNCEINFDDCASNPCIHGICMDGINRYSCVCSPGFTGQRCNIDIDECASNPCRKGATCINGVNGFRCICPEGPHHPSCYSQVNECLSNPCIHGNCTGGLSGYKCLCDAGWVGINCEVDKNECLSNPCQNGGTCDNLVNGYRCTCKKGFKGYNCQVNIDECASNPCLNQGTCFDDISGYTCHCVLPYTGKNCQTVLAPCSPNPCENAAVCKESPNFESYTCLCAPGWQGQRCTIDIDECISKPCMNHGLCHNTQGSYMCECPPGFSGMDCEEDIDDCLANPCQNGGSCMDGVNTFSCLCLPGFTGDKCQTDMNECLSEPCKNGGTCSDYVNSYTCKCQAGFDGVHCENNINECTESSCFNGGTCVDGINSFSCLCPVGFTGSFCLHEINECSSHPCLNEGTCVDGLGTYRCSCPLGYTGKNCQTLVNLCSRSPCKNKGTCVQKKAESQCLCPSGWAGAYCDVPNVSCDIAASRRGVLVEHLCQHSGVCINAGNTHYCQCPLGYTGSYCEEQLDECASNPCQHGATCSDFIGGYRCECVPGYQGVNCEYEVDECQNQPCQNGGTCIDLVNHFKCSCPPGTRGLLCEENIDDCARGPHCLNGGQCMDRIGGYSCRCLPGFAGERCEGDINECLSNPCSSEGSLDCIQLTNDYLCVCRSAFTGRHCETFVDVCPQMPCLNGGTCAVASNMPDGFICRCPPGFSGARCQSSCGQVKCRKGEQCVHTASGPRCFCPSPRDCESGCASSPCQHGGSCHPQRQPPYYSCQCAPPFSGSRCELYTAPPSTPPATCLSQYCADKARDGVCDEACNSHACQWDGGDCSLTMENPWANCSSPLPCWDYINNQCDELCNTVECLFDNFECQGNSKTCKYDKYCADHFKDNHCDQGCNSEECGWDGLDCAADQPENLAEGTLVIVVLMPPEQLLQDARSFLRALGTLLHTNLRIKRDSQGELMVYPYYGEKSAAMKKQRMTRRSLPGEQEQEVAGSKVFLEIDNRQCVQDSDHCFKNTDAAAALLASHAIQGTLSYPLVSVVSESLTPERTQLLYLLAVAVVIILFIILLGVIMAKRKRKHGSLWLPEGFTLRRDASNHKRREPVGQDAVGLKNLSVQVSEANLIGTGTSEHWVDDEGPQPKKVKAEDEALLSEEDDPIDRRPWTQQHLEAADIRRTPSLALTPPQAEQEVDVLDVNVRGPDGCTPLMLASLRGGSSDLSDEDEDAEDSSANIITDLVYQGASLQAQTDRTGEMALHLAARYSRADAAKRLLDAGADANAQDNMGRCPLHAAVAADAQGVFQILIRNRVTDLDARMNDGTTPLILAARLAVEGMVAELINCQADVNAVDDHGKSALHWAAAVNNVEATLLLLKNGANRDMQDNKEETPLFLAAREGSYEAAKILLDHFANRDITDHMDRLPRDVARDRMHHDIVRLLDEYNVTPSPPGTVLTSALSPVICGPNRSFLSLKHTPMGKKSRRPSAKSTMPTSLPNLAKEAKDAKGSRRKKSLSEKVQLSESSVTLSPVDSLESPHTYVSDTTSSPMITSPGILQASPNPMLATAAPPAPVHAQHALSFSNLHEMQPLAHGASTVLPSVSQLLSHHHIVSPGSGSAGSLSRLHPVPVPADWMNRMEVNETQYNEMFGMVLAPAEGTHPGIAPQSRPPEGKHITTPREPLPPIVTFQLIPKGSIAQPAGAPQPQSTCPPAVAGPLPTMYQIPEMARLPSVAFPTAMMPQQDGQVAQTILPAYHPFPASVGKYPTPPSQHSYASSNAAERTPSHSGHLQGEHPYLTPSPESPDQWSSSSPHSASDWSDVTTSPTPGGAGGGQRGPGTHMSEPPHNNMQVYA
Chain of Pro-neuregulin-1, membrane-bound isoform (Homo sapiens) (Q02297 whole entry, looked up, the tested form may be a part, canonical isoform): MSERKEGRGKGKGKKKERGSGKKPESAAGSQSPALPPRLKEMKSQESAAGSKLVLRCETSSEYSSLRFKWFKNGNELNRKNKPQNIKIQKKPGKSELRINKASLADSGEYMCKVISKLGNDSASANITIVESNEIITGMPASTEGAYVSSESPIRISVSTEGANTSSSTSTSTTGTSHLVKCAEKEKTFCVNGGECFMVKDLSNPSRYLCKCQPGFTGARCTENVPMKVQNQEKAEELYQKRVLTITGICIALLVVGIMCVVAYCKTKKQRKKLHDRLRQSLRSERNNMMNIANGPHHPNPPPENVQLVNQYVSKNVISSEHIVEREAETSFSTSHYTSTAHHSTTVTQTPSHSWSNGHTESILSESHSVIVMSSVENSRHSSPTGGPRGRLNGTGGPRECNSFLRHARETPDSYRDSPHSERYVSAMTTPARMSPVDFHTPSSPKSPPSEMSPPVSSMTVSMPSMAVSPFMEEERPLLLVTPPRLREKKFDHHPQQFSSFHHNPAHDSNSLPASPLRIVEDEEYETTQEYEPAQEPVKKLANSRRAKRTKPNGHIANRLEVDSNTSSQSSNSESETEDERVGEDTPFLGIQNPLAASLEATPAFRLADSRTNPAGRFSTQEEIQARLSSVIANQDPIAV

CCOC(=O)C1=NO[C@@]2(C=C(Br)C3(OCCCO3)[C@H]3O[C@H]32)C1
composite z-score [1]: 0.224 | composite z-score [2]: 0.0735 | composite z-score [3]: -0.116 | composite z-score [4]: 1.05 | composite z-score [5]: 0.282 | composite z-score [6]: -0.467 | composite z-score [7]: 0.646 | z-score [8]: 0.0274 (inactive) | composite z-score [9]: 0.248 | composite z-score [10]: 0.0972 | composite z-score [11]: -0.481 | z-score [12]: 0.74 (inactive) | z-score [13]: 0.664 (inactive) | z-score [14]: -0.291 (inactive) | composite z-score [15]: 0.0603 | z-score [16]: 0.292 (inactive) | composite z-score [17]: 0.105 | composite z-score [18]: 1.42 | composite z-score [19]: 0.91 | composite z-score [20]: -0.004

O=C1[C@H]2[C@H]3[C@H](O)[C@H](O)CC(=NOC[C@@H](O)COCc4ccco4)[C@@H]3CC[C@H]2C(=O)N1C[C@@H]1CCCO1
composite z-score [1]: -0.861 | composite z-score [2]: 2.29 | composite z-score [3]: -0.213 | composite z-score [4]: -0.32 | composite z-score [5]: -0.323 | composite z-score [6]: -0.271 | composite z-score [7]: 1.22 | z-score [8]: -0.218 (inactive) | composite z-score [9]: -0.14 | composite z-score [10]: 0.0139 | composite z-score [11]: 1.37 | z-score [12]: 0.715 (inactive) | z-score [13]: 1.01 (inactive) | z-score [14]: 0.714 (inactive) | composite z-score [15]: -0.239 | z-score [16]: 1.05 (inactive) | composite z-score [17]: -0.0732 | composite z-score [18]: 0.997 | composite z-score [19]: 0.395 | composite z-score [20]: -0.344

CON=C1[C@H]2CCn3c(=O)n(-c4ccccc4)c(=O)n3[C@H]2[C@H](O)[C@@H]2O[C@H]12
composite z-score [1]: -0.39 | composite z-score [2]: 0.135 | composite z-score [3]: -0.0533 | composite z-score [4]: 0.383 | composite z-score [5]: 0.41 | composite z-score [6]: 0.0959 | composite z-score [7]: 0.561 | z-score [8]: -1.17 (inactive) | composite z-score [9]: 0.17 | composite z-score [10]: -0.199 | composite z-score [11]: 0.887 | z-score [12]: -1.57 (inactive) | z-score [13]: -1.81 (inactive) | z-score [14]: 2.3 (inactive) | composite z-score [15]: 0.456 | z-score [16]: -0.114 (inactive) | composite z-score [17]: -0.205 | composite z-score [18]: 1.02 | composite z-score [19]: 0.646 | composite z-score [20]: -0.177

CO[C@H]1COC(=O)[C@@H](C)COC(=O)[C@H](C)NC(=O)CC=C[C@H]1C
composite z-score [1]: -0.451 | composite z-score [2]: 1.18 | composite z-score [3]: -0.0354 | composite z-score [4]: 0.222 | composite z-score [5]: 0.0126 | composite z-score [6]: -0.521 | composite z-score [7]: 0.734 | z-score [8]: -0.53 (inactive) | composite z-score [9]: 0.101 | composite z-score [10]: -0.0557 | composite z-score [11]: 1.23 | z-score [12]: 0.508 (inactive) | z-score [13]: 0.0971 (inactive) | z-score [14]: -0.431 (inactive) | composite z-score [15]: 0.0586 | z-score [16]: 0.414 (inactive) | composite z-score [17]: -0.212 | composite z-score [18]: 1.64 | composite z-score [19]: 0.195 | composite z-score [20]: 0.0673

O=c1n(-c2ccccc2)c(=O)n2n1CC[C@@H]1C(=NOCc3ccccc3)[C@H]3O[C@H]3[C@@H](O)[C@@H]12
composite z-score [1]: -0.489 | composite z-score [2]: -0.285 | composite z-score [3]: -0.0494 | composite z-score [4]: 0.472 | composite z-score [5]: -0.267 | composite z-score [6]: -0.0644 | composite z-score [7]: -0.338 | z-score [8]: -0.354 (inactive) | composite z-score [9]: -0.0869 | composite z-score [10]: -0.284 | composite z-score [11]: -0.955 | z-score [12]: -0.434 (inactive) | z-score [13]: -0.326 (inactive) | z-score [14]: -0.871 (inactive) | composite z-score [15]: -0.0733 | z-score [16]: -0.619 (inactive) | composite z-score [17]: -0.274 | composite z-score [18]: -0.131 | composite z-score [19]: 0.116 | composite z-score [20]: -0.0531

COC(=O)CC=C[C@@H](C)[C@@H](C=NO[C@H](C)c1cn([C@H](CO)Cc2ccccc2)nn1)NS(=O)(=O)c1ccc(C)cc1
composite z-score [1]: -0.468 | composite z-score [2]: 2.12 | composite z-score [3]: -0.165 | composite z-score [4]: -0.147 | composite z-score [5]: -0.303 | composite z-score [6]: -0.211 | composite z-score [7]: 0.0224 | z-score [8]: -0.25 (inactive) | composite z-score [9]: 0.227 | composite z-score [10]: -0.251 | composite z-score [11]: 0.915 | z-score [12]: -0.798 (inactive) | z-score [13]: 0.359 (inactive) | z-score [14]: -0.824 (inactive) | composite z-score [15]: 0.786 | z-score [16]: -0.297 (inactive) | composite z-score [17]: -0.0407 | composite z-score [18]: 0.857 | composite z-score [19]: -0.0329 | composite z-score [20]: 0.168

CCOC(=O)[C@H](Cc1ccccc1)NC(=O)CCC1CC(OC(=O)NCc2cccc3ccccc23)CC2(CCCC(COC(=O)NCc3cccc(C(F)(F)F)c3)O2)O1 (stereo not given in full)
composite z-score [1]: -0.223 | composite z-score [2]: -0.549 | composite z-score [3]: -0.0934 | composite z-score [4]: 0.19 | composite z-score [5]: 0.211 | composite z-score [6]: 0.567 | composite z-score [7]: 0.74 | z-score [8]: -1.05 (inactive) | composite z-score [9]: -0.143 | composite z-score [10]: -0.0645 | composite z-score [11]: 0.176 | z-score [12]: 0.655 (inactive) | z-score [13]: 0.611 (inactive) | z-score [14]: 1.67 (inactive) | composite z-score [15]: 1.48 | z-score [16]: -0.353 (inactive) | composite z-score [17]: -0.217 | composite z-score [18]: 0.0178 | composite z-score [19]: 0.212 | composite z-score [20]: -0.114

O=C1C=C[C@@H](O)[C@@H]2[C@@H]3C(=O)N(c4ccc(F)cc4F)C(=O)[C@@H]3CC[C@@H]12
composite z-score [1]: -0.298 | composite z-score [2]: 0.55 | composite z-score [3]: -0.0493 | composite z-score [4]: 0.547 | composite z-score [5]: 0.611 | composite z-score [6]: 0.12 | composite z-score [7]: 0.384 | z-score [8]: -0.996 (inactive) | composite z-score [9]: 0.142 | composite z-score [10]: -0.0994 | composite z-score [11]: 0.0661 | z-score [12]: -2.33 (inactive) | z-score [13]: -2.21 (inactive) | z-score [14]: -0.724 (inactive) | composite z-score [15]: 0.587 | z-score [16]: -0.421 (inactive) | composite z-score [17]: -0.247 | composite z-score [18]: 1.08 | composite z-score [19]: 0.134 | composite z-score [20]: -0.162

CC(C)=NOC[C@@H](C)[C@H](OCc1ccccc1)C(C)C
composite z-score [1]: 0.245 | composite z-score [2]: -0.381 | composite z-score [3]: -0.147 | composite z-score [4]: -0.303 | composite z-score [5]: -0.885 | composite z-score [6]: -0.277 | composite z-score [7]: -0.372 | z-score [8]: 0.755 (inactive) | composite z-score [9]: -0.21 | composite z-score [10]: 0.163 | composite z-score [11]: -0.465 | z-score [12]: 0.682 (inactive) | z-score [13]: -0.207 (inactive) | z-score [14]: 0.752 (inactive) | composite z-score [15]: -0.602 | z-score [16]: 0.0184 (inactive) | composite z-score [17]: -0.127 | composite z-score [18]: 1.06 | composite z-score [19]: -1.12 | composite z-score [20]: -0.0656

CC(=O)OC[C@H]1O[C@H](CC=NO[C@H](C)c2cn([C@H](CO)Cc3ccccc3)nn2)C=C[C@@H]1OC(C)=O
composite z-score [1]: -0.789 | composite z-score [2]: 0.379 | composite z-score [3]: -0.087 | composite z-score [4]: 0.541 | composite z-score [5]: 0.911 | composite z-score [6]: 1.33 | composite z-score [7]: 0.711 | z-score [8]: 0.235 (inactive) | composite z-score [9]: 0.246 | composite z-score [10]: -0.201 | composite z-score [11]: 1.34 | z-score [12]: 1.36 (inactive) | z-score [13]: 1.34 (inactive) | z-score [14]: 1.4 (inactive) | composite z-score [15]: 1.06 | z-score [16]: 0.655 (inactive) | composite z-score [17]: -0.0998 | composite z-score [18]: 0.61 | composite z-score [19]: 1 | composite z-score [20]: 0.009
